Measured values as given in publication PMC12670160, “A drug-repurposing screen of FDA- and EMA-approved drugs identifies two NF-κB inhibitors active against eumycetoma” (Journal of Antimicrobial Chemotherapy, 2025).
Where a name gives a salt, the structure may show the parent alone. The whole screen tested about 5,300 compounds, of which about 130 (2.5%) showed an effect of 50% or more. The list comes from a sample in which strong results are over-represented; it also holds similar structures and randomly drawn compounds.

What follows are molecules tested on M. mycetomatis strain mm55. Conditions: m. mycetomatis hyphae, 96 h, 2 µM.
With `Cc1ccc2c(c1)[C@]13CCCC[C@@H]1[C@H](C2)N(C)CC3` [ONC0001964, dimemorfan] the “% viability” value was 96.79%.
`O=C1C=C2C=C[C@@H]3C[C@@]2(O1)[C@H]1CCCCN31` [ONC0004197, securinine] was tested, and the “% viability” value was 79.41%.
For `OC1(c2ccc(Cl)cc2)c2ccccc2C2=NCCN21` (stereo not shown) [ONC0005297, mazindol], the “% viability” value was 110.5%.
For `CN(C)CCNc1nc2cc(O)ccc2c2c1C(=O)c1ccccc1-2` [ONC0002255, tas103 dihydrochloride], the “% viability” value was 114.4%.
In the case of `Oc1ccc2c3c1O[C@H]1c4[nH]c5ccccc5c4C[C@@]4(O)[C@@H](C2)N(CC2CC2)CC[C@]314` [ONC0001519, naltrindole], the “% viability” value is reported as 93.26%.
In the case of `Oc1ccc2c3c1O[C@H]1c4oc5ccccc5c4C[C@@]4(O)[C@@H](C2)N(CC2CC2)CC[C@]314` [ONC0001439, naltriben], the “% viability” value is reported as 49.95%.
With `Oc1ccc2c3c1O[C@H]1[C@@H](O)CC[C@@]4(O)[C@@H](C2)N(CC2CCC2)CC[C@]314` [ONC0002017, nalbuphinehcl] the “% viability” value was 86.82%.
In the case of `CN(C(=O)/C=C/c1ccoc1)[C@@H]1CC[C@@]2(O)[C@H]3Cc4ccc(O)c5c4[C@@]2(CCN3CC2CC2)[C@H]1O5` [ONC0001145, nalfurafine hydrochloride], the “% viability” value is reported as 84.21%.
`COC(=O)/C=C/C(=O)N[C@@H]1CC[C@@]2(O)[C@H]3Cc4ccc(O)c5c4[C@@]2(CCN3CC2CC2)[C@H]1O5` [ONC0001459, betafunaltrexamine] was tested, and the “% viability” value was 48.02%.
For `Oc1ccc2c3c1O[C@H]1c4[nH]c5c(c4C[C@@]4(O)[C@@H](C2)N(CC2CC2)CC[C@]314)C[C@@]1(O)[C@H]2Cc3ccc(O)c4c3[C@@]1(CCN2CC1CC1)[C@H]5O4` [ONC0002653, norbinaltorphiminedihydrochloride], the “% viability” value was 66%.
For `O=C1NC(=S)NC(=O)C1C(=O)Nc1ccccc1` [ONC0002959, merbarone], the “% viability” value was 104.2%.
For `COc1ccsc1CNCC[C@@]1(c2ccccn2)CCOC2(CCCC2)C1` [ONC0001391, oliceridine hydrochloride], the “% viability” value was 102.3%.
With `O=C(C[S+]([O-])C(c1ccccc1)c1ccccc1)NO` (stereo not shown) [ONC0001184, adrafinil] the “% viability” value was 106.5%.
For `Clc1ccc(CO/N=C(\Cn2ccnc2)c2ccc(Cl)cc2Cl)c(Cl)c1` [Oxiconazole nitrate], the “% viability” value was 0.8852%.
For `CC(=O)[C@H]1CC[C@H]2[C@@H]3CC[C@@H]4C[C@H](O)CC[C@]4(C)[C@H]3CC[C@]12C` [ONC0001671, allopregnanolone], the “% viability” value was 102.1%.
With `Cc1ccccc1-n1c(CF)nc2ccc(N)cc2c1=O` [ONC0003405, afloqualone] the “% viability” value was 71.52%.
For `CC(C)CC(N)C1(c2ccc(Cl)cc2)CCC1` (stereo not shown) [ONC0002665, bts54505], the “% viability” value was 62.54%.
For `O=C(Nc1ccccc1F)N[C@H]1N=C(c2ccccc2)c2ccccc2NC1=O` [ONC0000966, rsv604], the “% viability” value was 70.36%.
With `OCC(O)[C@H]1O[C@@H]2O[C@H](C(Cl)(Cl)Cl)O[C@@H]2[C@H]1O` (stereo partly shown) [ONC0004285, chloralose] the “% viability” value was 88.6%.
For `c1ccc(CC(c2ccccc2)N2CCCCC2)cc1` (stereo not shown) [ONC0000060, 112diphenylethylpiperidine], the “% viability” value was 45.07%.
`Cc1cccc(C)c1N=C1NCCCS1` [ONC0000628, xylazine] was tested, and the “% viability” value was 103.4%.
For `O=C(O)Cc1cccnc1C(=O)O` [ONC0001551, homoquinolinicacid], the “% viability” value was 85.08%.
With `CC(C)(O)[C@H]1[C@@H]2OC(=O)[C@@H]1[C@]1(O)C[C@H]3O[C@]34C(=O)O[C@H]2[C@]14C` [ONC0002779, picrotin] the “% viability” value was 109.3%.
`C=C(C)[C@@H]1[C@H]2OC(=O)[C@H]1[C@]1(O)C[C@H]3O[C@]34C(=O)O[C@H]2[C@]14C` [ONC0004797, picrotoxinin] was tested, and the “% viability” value was 48.22%.
With `C=CCN1CC[C@@]2(C)c3cc(O)ccc3C[C@H]1[C@H]2C` [ONC0000854, skf10047] the “% viability” value was 56.88%.
